Screening results deposited in PubChem BioAssay by National Center for Advancing Translational Sciences (NCATS).
CHX counter: counter-screen hit for Shiga toxin inhibitors, cycloheximide. hit rate 12% among 300,000. max response, %. cell reporter, cycloheximide protein synthesis inhibition counterscreen. AID 2314; in the data active means max response mostly above about 13%, no sharp cut-off; inactive means mostly below about 14%; further: read at 38.3 µM for the half of the compounds with a filed dose
Marburg entry inh: Marburg virus entry inhibition | Potency, µM (series often up to 37.8 µM), most hits filed as inhibitors | AID 540276 | Marburg virus pseudotyped entry inhibition, cell reporter | hit rate 1.8% among 300,000; calls by dose curve; tested in HEK293 cells
Lassa entry inh: inhibitors of Lassa virus binding or cell entry. Potency, µM (doses to about 37.9 µM), hits mostly inhibitors. Lassa virus pseudotype entry inhibition, cell reporter. AID 540256. hit rate 1.2% among 300,000; calls by dose curve; tested in HEK293 cells; further: nearly all actives have a fitted effect of over 50% in size
AMA1 RON2 block: AMA1-RON2 (P. falciparum) interaction inhibition; AlphaScreen AMA1-biotinylated RON2 peptide binding; Potency, µM (highest dose often 58.2 µM), hits mostly inhibitors; hit rate 0.2% among 360,000; AID 720542; active means well fitted inhibition curve with a large enough effect; inconclusive means small, poorly fitted or top-dose-only effect; inactive means no such curve, though single readings can be large or run the other way; further: nearly all actives have a fitted effect of over 45% in size
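AMA1 (3D7) with his tag at 25 nM final met compounds first, then biotinylated RON2 peptide at 25 nM; detection used donor plus acceptor beads, 10 µg/mL apiece, read by AlphaScreen after 30 min at room temperature.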
Shiga toxin inh: Shiga toxin inhibition; hit rate 9.2% among 290,000; AID 2315; inhibition, % at 38.7 µM; Vero cells, Shiga toxin protein synthesis inhibition reporter; in the data active means inhibition mostly above about 28%, no sharp cut-off; inactive means mostly below about 43%
Large screens that a line does not name were inactive; ! = a repeat was not active. This excerpt belongs to a sample that is enriched for hits.

Cc1cc(N)n(-c2ccc3ccccc3c2)n1	CHX counter 18, Shiga toxin inh 43
CCN(CC)c1ccc(/C=N/NC(=O)c2ccco2)c(O)c1	CHX counter 38, Shiga toxin inh 76 (no result: Marburg entry inh, Lassa entry inh)
CCN(CC)CCNC(=O)c1cc(Cl)c(N)cc1OC	Marburg entry inh inconclusive, Lassa entry inh inconclusive
CC(C)(C)OC(=O)N1CCC(c2c(C(=O)NCCN3CCOCC3)cnn2-c2ccc(F)cc2F)CC1	none (no result: CHX counter, Marburg entry inh, AMA1 RON2 block, Shiga toxin inh)
Cc1ccc(NC(=O)c2ccc(OCC3CCCO3)cc2)nc1 (stereo not drawn)	Marburg entry inh inconclusive, Lassa entry inh inconclusive (no result: CHX counter, Shiga toxin inh)
Cc1ccnc(NC(=O)c2ccc(C(=O)c3ccccc3)cc2)c1	Marburg entry inh 6.3µM, Lassa entry inh 2.2µM (no result: CHX counter, Shiga toxin inh)
C=C1C(=O)C=C[C@]2(C)C[C@@H]3OC(=O)[C@](C)(O)[C@H]3C[C@@H]12	CHX counter 35, Shiga toxin inh 63 (no result: Marburg entry inh, Lassa entry inh)
Cc1ccc(OCc2nc(C#N)c(N3CCCCC3)o2)cc1	CHX counter 18
COC(=O)C1=C(C)Nc2c(c(=O)n(C)c(=O)n2C)C1c1ccc(Cl)cc1 (stereo not drawn)	Marburg entry inh inconclusive
COc1ccc(N2C(=O)C(CN3CCCCC3)C2c2ccccc2)cc1 (stereo not drawn)	none (no result: Marburg entry inh, Lassa entry inh)
COc1ccc(NC(=O)c2ccc3c(c2)C(=O)N(CC2CCCO2)C3=O)cc1 (stereo not drawn)	none
CCC1(c2ccccc2)C(=O)N(C(=O)OC(C)(C)C)N1C(=O)OC(C)(C)C (stereo not drawn)	none (no result: CHX counter, Marburg entry inh, Lassa entry inh, Shiga toxin inh)
CCN(CC)c1ccc(/C=N/NC(=O)Cc2cccs2)c(O)c1	CHX counter 32, Marburg entry inh 16µM, Lassa entry inh 3.2µM, Shiga toxin inh 78
Cc1c(NC(=O)c2nn(CC(C)C)c(=O)c3ccccc23)c(=O)n(-c2ccccc2)n1C	Lassa entry inh inconclusive (no result: CHX counter, Shiga toxin inh)
O=C(N/N=C/c1sc(=O)n(-c2ccccc2)c1Cl)c1ccccc1	CHX counter 28, Shiga toxin inh 76
CC(=O)N(C)c1ccc(NS(=O)(=O)Cc2ccccc2)cc1	CHX counter 27, Shiga toxin inh 63
CN1C(=S)N2CCCN2C1c1ccccc1 (stereo not drawn)	none
COc1ccc(NC(=O)Cc2ccccc2)cn1	Lassa entry inh inconclusive
COc1ccc(-c2csc(N3C(=O)CNC3=S)n2)cc1	CHX counter 93, Marburg entry inh inconclusive, Lassa entry inh inconclusive, Shiga toxin inh 140
CSc1ccccc1NC(=O)c1ccc(CN2CCOCC2)cc1	CHX counter 13, Marburg entry inh inconclusive, Shiga toxin inh 52
CC(C)(C)C(=O)/C(=C/c1ccncc1)n1cncn1	Marburg entry inh 4.11µM, Lassa entry inh 10.3µM
COc1cc(NC(=O)c2sc3ncn(CC(=O)N4CCCCC4C)c(=O)c3c2C)cc(OC)c1OC (stereo not drawn)	none (no result: CHX counter, Marburg entry inh, Lassa entry inh, Shiga toxin inh)
Cc1ccc(S(=O)(=O)N2CCC(=O)N(CCOCc3ccc(C(F)(F)F)cc3)CC2)cc1	Marburg entry inh 16µM, Lassa entry inh inconclusive
CCOC(=O)C1CCN(C(=O)c2ccc(OC3CCN(C(=O)COC)CC3)cc2)CC1	CHX counter 11 (no result: Marburg entry inh, Lassa entry inh)
CC(=O)N(C)c1ccc(N=Nc2c(C)[nH]n(C(N)=S)c2=O)cc1	CHX counter 39, Lassa entry inh inconclusive, Shiga toxin inh 49
O=C(O)Cc1ccc(S(=O)(=O)N2CCCC2)s1	none (no result: CHX counter, Shiga toxin inh)
C/C(=C\C(=O)Nc1nccs1)c1ccccc1	CHX counter 57, Shiga toxin inh 116
Fc1cccc(NCc2cn3ccccc3n2)c1	CHX counter 51, Marburg entry inh inconclusive, Lassa entry inh inconclusive, Shiga toxin inh 126
CC(=NC1CC1)c1c(-c2ccccc2)[nH]n(-c2nc3ccccc3s2)c1=O	Marburg entry inh inconclusive
CCn1c(SCC(=O)N2CCCCCC2)nc2ccccc2c1=O	Marburg entry inh inconclusive, Lassa entry inh inconclusive
CCCNC(=O)c1ccccc1NS(=O)(=O)c1ccc(OC)c(OC)c1	Marburg entry inh inconclusive
Cc1cnc(C(=O)Nc2cccc3cccnc23)cn1	Marburg entry inh inconclusive, Lassa entry inh 1.6µM
CCN1C(=NCc2ccc(OC)cc2)NC(c2cccc(F)c2)C(C(=O)OC)=C1C (stereo not drawn)	none (no result: CHX counter, Lassa entry inh, AMA1 RON2 block, Shiga toxin inh)
COCCNC(=O)c1ccc(CSc2nc3ccccc3s2)cc1	CHX counter 43, Marburg entry inh inconclusive, Shiga toxin inh 73
Cc1ccc2cc(CN(Cc3ccco3)C(=O)c3cccs3)c(=O)[nH]c2c1	Marburg entry inh 1.3µM, Lassa entry inh inconclusive
Cc1cccc(S(=O)(=O)Nc2ccc3c(c2)OCCO3)c1	Lassa entry inh inconclusive
COc1cccc(/C=N/NC(=O)c2ccc(-n3cnnn3)cc2)c1	none (no result: CHX counter, Shiga toxin inh)
O=C(NN=Cc1cccc([N+](=O)[O-])c1)c1cccc2ccccc12	none (no result: CHX counter, Shiga toxin inh)
CN(CC(=O)Nc1ccc(F)c(F)c1F)C(=O)C1=NN(c2ccccc2)C(=O)CC1	none (no result: CHX counter, Shiga toxin inh)
Cc1ccccc1NC(=O)c1csc2c1CCCC2	CHX counter 41, Marburg entry inh inconclusive, Shiga toxin inh 100
CC(=O)N1CCc2c(sc(NC(=O)c3ccc([N+](=O)[O-])o3)c2C(N)=O)C1	none (no result: CHX counter, Marburg entry inh, Lassa entry inh, Shiga toxin inh)
CCOC(=O)c1sc(NC(=S)NC(=O)c2ccccc2)nc1C	CHX counter 42, Shiga toxin inh 165 (no result: Marburg entry inh, Lassa entry inh)
CCOc1ccccc1NC(=S)N(Cc1cc2ccc(C)cc2[nH]c1=O)CC1CCCN1CC (stereo not drawn)	Marburg entry inh inconclusive
CCn1c(-c2cc(-c3cccc(OC)c3)nc3ccccc23)n[nH]c1=S	none
CCCCCOC(=O)c1[nH]c2c(c1C)C(=O)C(C(=O)OC)C(C)C2 (stereo not drawn)	CHX counter 26
CCOC(=O)c1cc2cc(OC)ccc2nc1C	CHX counter 16, Shiga toxin inh 88
Cc1c(C2N3CC4(C)CN2CC(C)(C3)C4=O)c2ccccc2n1C (stereo not drawn)	Marburg entry inh inconclusive
CCN(CC)C1=N/C(=C\c2ccc(OC)cc2)C(=O)N1c1ccccc1	Marburg entry inh inconclusive, Lassa entry inh 0.89µM
CCCSc1nc2sc3c(c2c(=O)n1-c1ccccc1)CCC(C)C3 (stereo not drawn)	Lassa entry inh inconclusive (no result: CHX counter, AMA1 RON2 block, Shiga toxin inh)
CC1CCC(C(C)C)C(OCC(O)CN2CCN(Cc3ccccc3)CC2)C1 (stereo not drawn)	Marburg entry inh inconclusive, Lassa entry inh 8.9µM
COc1ccc(C=C2C(=O)NC(=S)NC2=O)cc1OC	AMA1 RON2 block inconclusive (no result: CHX counter, Shiga toxin inh)
CC1(CCc2ccccc2)NC(=O)N(CC(=O)Nc2ccccc2)C1=O (stereo not drawn)	CHX counter 16.1
N#C/C(=C\c1cc([N+](=O)[O-])c(N2CCOCC2)cc1N1CCOCC1)c1nc2ccccc2[nH]1	Marburg entry inh inconclusive, Lassa entry inh inconclusive
Cc1ccc(C(=O)Nc2cccc(C(=O)NC3CCCC3)c2)cc1	none
